According to PubChem BioAssay:
Activity calls are given as the source filed them.

Key:
[1] = tested on: Human papillomavirus type 1a protein E7 (residues 44-93); test: HPV1a E7 fragment binders on microarrays, primary screen, biochemical, small-molecule microarray, residues 44-93, 635 nm fluorescence (AID 1108); conditions: small-molecule microarray binding, fluorescence 635 nm; higher = more signal;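 further: E7 fragment applied at 1 µg/mL in TBST for 1 h at 4 C; score combines spot fluorescence with its signal to noise ratio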
[2] = modulators of HCV replicon luciferase signal, primary screen, HCV replication inhibitor project, Huh7 cells, luciferase reporter (AID 1109); conditions: 48 h, higher = more signal;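 further: huh7 hepatoma cells harbouring a luciferase neomycin HCV replicon reporter; luciferase luminescence as measure of HCV replicon replication; test concentration not given here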
[3] = target: Left-right determination factor 2 (Homo sapiens) (UniProt O00292); test: LEFTY2 binders on small-molecule microarrays, primary screen, biochemical, small-molecule microarray, 635 nm fluorescence scan (AID 1110); conditions: LEFTY2 binding, higher = more signal
Chain of Left-right determination factor 2 (Homo sapiens) (O00292 whole entry, looked up): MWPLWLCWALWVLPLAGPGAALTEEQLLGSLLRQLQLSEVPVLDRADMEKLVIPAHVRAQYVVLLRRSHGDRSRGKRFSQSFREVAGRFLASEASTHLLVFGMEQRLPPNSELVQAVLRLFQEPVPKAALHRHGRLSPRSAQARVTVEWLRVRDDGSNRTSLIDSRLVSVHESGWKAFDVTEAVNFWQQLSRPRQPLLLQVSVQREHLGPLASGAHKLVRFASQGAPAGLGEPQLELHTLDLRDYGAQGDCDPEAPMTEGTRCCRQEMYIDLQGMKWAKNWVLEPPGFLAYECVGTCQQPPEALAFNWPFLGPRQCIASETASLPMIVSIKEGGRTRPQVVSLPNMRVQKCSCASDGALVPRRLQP

[4] = target: Calmodulin-1 (Homo sapiens) (UniProt P0DP23); test: CALM1 binders on microarrays, EGTA buffer, profiling panel, biochemical, small-molecule microarray, Cy5-labelled CALM1 (AID 1111); conditions: Cy5-CALM1 binding fluorescence, higher = more signal;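 further: labelled calmodulin applied in Tris saline Tween buffer holding calcium plus EGTA and DTT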
[5] = target: Calmodulin-1 (Homo sapiens) (UniProt P0DP23); test: calcium-bound CALM1 binders on microarrays, profiling panel, artefact control for SMM control-protein annotation, biochemical, small-molecule microarray, Cy5-labelled CALM1, plus calcium (AID 1112); conditions: Cy5-CALM1 binding fluorescence, higher = more signal;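 further: score merges spot fluorescence with signal to noise from triplicate slides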
[6] = small-molecule microarray binders of probe aWnt5a, primary screen, biochemical, biotinylated probe, 635/667 nm fluorescence (AID 1113); conditions: higher = more signal;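 further: score merges 667 nm fluorescence intensity with signal-to-noise per printed feature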
[7] = small-molecule microarray binders of probe aShh, primary screen, biochemical, biotinylated probe, 635/667 nm fluorescence (AID 1114); conditions: higher = more signal;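 further: probe is biotin-labelled aShh protein from a stem cell growth factor screen; measures binding of labelled protein to compounds printed on the slide; score merges feature fluorescence at 667 nm with signal-to-noise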
[8] = small-molecule microarray binders of probe aNog, primary screen, biochemical, biotinylated probe, 635/667 nm fluorescence (AID 1115); conditions: higher = more signal;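 further: probe is biotinylated aNog protein used at 0.15 µg/mL for 1 h at 4 C; z-score combines 667 nm fluorescence of each spot with its signal to noise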
[9] = target: Torsin-1A-interacting protein 1 (Homo sapiens) (UniProt Q5JTV8); test: LAP1 binders from COS7 cell lysate, primary screen, small-molecule microarray, 635/667 nm fluorescence (AID 1116); conditions: COS7-hLAP1 lysate binding, 635 nm fluorescence, higher = more signal
Chain of Torsin-1A-interacting protein 1 (Homo sapiens) (Q5JTV8 whole entry, looked up): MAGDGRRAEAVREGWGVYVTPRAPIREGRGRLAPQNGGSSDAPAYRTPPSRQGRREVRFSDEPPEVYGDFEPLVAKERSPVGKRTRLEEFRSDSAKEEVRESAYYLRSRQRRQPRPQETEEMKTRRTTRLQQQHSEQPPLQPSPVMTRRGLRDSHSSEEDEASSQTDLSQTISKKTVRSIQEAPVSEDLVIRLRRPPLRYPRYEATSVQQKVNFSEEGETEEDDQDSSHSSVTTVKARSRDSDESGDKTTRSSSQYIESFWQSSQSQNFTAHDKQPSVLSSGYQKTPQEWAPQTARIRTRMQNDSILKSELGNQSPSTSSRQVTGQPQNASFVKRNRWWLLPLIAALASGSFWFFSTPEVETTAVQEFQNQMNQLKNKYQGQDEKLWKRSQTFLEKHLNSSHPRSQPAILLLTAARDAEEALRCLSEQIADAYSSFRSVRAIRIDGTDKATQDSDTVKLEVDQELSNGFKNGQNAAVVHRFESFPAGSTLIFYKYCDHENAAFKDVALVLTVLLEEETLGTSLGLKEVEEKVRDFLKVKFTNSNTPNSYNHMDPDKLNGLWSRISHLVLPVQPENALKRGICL

[10] = target: Alpha-bungarotoxin (Bungarus multicinctus) (UniProt P60615); test: alpha-bungarotoxin binders on microarray, profiling panel, artefact control for SMM control protein annotation, biochemical, small-molecule microarray, Alexa647 label, 635/667 nm fluorescence (AID 1117); conditions: alpha-BTX-A647 binding fluorescence, higher = more signal
Chain of Alpha-bungarotoxin (Bungarus multicinctus) (P60615 whole entry, looked up): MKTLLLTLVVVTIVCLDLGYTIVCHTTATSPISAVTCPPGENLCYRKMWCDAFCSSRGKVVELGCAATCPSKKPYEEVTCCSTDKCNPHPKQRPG

Albumin (Bos taurus) = Albumin (Bos taurus) (UniProt P02769); test: bovine serum albumin binders on microarray, profiling panel, artefact control for SMM control protein annotation, biochemical, small-molecule microarray, Alexa647 label, 635/667 nm fluorescence (AID 1118); conditions: BSA-A647 binding, fluorescence 635 nm, higher = more signal;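 further: score merges 667 nm emission intensity and signal-to-noise per printed compound spot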
Chain of Albumin (Bos taurus) (P02769 whole entry, looked up): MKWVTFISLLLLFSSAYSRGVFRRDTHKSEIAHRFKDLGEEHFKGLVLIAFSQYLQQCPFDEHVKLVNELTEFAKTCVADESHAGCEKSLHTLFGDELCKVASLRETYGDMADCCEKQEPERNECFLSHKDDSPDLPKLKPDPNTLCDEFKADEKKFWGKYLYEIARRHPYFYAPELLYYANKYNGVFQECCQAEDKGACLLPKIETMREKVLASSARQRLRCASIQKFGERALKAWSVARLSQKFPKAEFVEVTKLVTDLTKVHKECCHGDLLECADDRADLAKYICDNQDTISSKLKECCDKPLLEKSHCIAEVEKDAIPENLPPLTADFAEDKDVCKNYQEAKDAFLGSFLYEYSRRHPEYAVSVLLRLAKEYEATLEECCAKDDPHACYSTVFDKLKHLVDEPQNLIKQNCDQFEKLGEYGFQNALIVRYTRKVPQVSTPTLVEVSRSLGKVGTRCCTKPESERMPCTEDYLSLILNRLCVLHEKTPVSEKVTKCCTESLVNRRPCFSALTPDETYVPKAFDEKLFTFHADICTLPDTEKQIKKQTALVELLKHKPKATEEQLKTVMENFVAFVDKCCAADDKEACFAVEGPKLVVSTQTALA

[11] = small-molecule microarray binders of probe aXIP, primary screen, biochemical, NeuroSMM set, 635/667 nm fluorescence (AID 1119); conditions: higher = more signal, called active from +8 up or from −8 down;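 further: probe is the protein aXip251-270 applied at 1 µg/mL to compound-printed slides; binding of probe to printed compounds measured as 667 nm fluorescence plus signal to noise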
[12] = small-molecule binders of probe aNOTCH3, primary screen, biochemical, small-molecule microarray, 635/667 nm fluorescence (AID 1120); conditions: higher = more signal;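 further: probe is a biotin-tagged antibody raised against NOTCH3 rather than NOTCH3 protein; score merges spot fluorescence near 667 nm with spot signal to noise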
[13] = small-molecule binders of probe aNOTCH2, primary screen, biochemical, small-molecule microarray, 635/667 nm fluorescence (AID 1121); conditions: higher = more signal;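 further: score merges feature fluorescence read at 667 nm with its signal to noise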
[14] = target: Carbonic anhydrase 2 (Homo sapiens) (UniProt P00918); test: CAII small-molecule binders, profiling panel, biochemical, small-molecule microarray, Alexa647-labelled CAII (AID 1122); conditions: CAII-A647 binding fluorescence, higher = more signal
[15] = COS7 lysate on small-molecule microarray, probe aHis, 635 nm (AID 1123); conditions: COS7 cell lysate, fluorescence, higher = more signal;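 further: z-score combines 667nm fluorescence intensity with signal-to-noise per printed compound spot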
[16] = compound binding in COS7 lysate, probe aLAP1, primary screen, cell lysate, small-molecule microarray (AID 1124); conditions: probe aLAP1, fluorescence, higher = more signal;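 further: lysate comes from COS7 cells expressing LAP1 and is applied at 0.3 µg/mL; score merges spot fluorescence near 667 nm with signal-to-noise over triplicate slides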
Sam68 (KHDRBS1) = test: Sam68 small-molecule binders, primary screen, biochemical, small-molecule microarray, 635 nm fluorescence (AID 1125); conditions: small-molecule microarray binding, higher = more signal;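 further: score merges 667 nm channel intensity with signal to noise over triplicate slides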
[17] = tested on: Chordin-like protein 2 (CHRDL2); test: CHRDL2 small-molecule binders, primary screen, biochemical, small-molecule microarray, 635 nm fluorescence (AID 1126); conditions: small-molecule microarray binding, fluorescence 635 nm; higher = more signal;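 further: printed compound slides probed with Chrdl2 protein at 4 µg/mL for 1 h at 4 C; score merges 667 nm emission intensity with signal to noise over three replicate slides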
[18] = target: Concanavalin-A (Canavalia ensiformis) (UniProt P02866); test: ConA small-molecule binders, primary screen, artefact control for SMM control protein annotation, biochemical, small-molecule microarray, Alexa647 label, 635 nm (AID 1127); conditions: ConA-A647 binding fluorescence, higher = more signal;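 further: z combines 667 nm emission intensity with signal-to-noise across three replicate slides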
Chain of Concanavalin-A (Canavalia ensiformis) (P02866 whole entry, looked up): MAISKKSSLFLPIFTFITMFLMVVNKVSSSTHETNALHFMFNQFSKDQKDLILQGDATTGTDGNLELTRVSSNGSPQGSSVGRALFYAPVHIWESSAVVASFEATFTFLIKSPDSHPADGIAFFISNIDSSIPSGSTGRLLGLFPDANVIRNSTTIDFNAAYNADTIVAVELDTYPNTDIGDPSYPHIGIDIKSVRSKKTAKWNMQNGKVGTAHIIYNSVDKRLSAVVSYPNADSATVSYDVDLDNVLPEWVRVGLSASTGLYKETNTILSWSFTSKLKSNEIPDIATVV

Compound	composite z-score [1]	z-score [2]	composite z-score [3]	composite z-score [4]	composite z-score [5]	composite z-score [6]	composite z-score [7]	composite z-score [8]	composite z-score [9]	composite z-score [10]	composite z-score (Albumin (Bos taurus))	composite Z-score [11]	composite z-score [12]	composite z-score [13]	composite z-score [14]	composite z-score [15]	composite z-score [16]	composite z-score (Sam68 (KHDRBS1))	composite z-score [17]	composite z-score [18]
COCCn1c(C(=O)N(C)C)cc2c1C[C@H]1CN(C(=O)c3ccccc3)[C@@](Cc3ccc(OC)cc3)(C(=O)OC)[C@@H]21	1.38	-1.27	0.0756	0.572	0.25	0.0431	0.204	0.919	0.357	0.0924	0.507	-0.0775 (inactive)	0.32	0.0323	0.659	2.94	0.294	0.914	-0.545	0.732
COCCOC(=O)N1C(=O)[C@@]2(c3ccccc31)[C@H](c1ccc(O)cc1)N1[C@H](c3ccccc3)[C@H](c3ccccc3)OC(=O)[C@H]1[C@@H]2C(=O)N1CCCCCCC1	1.34	-2.23	1.51	2.52	1.34	0.65	3.03	3.42	4.5	3.04	0.46	4.53 (inactive)	1.98	0.851	0.863	3.62	1.18	1.3	1.58	1.14
O=C1O[C@@H](c2ccccc2)[C@@H](c2ccccc2)N2[C@@H](c3ccc(OCCO)cc3)[C@]3(C(=O)Nc4ccc(C#CCCO)cc43)[C@@H](C(=O)O)[C@H]12	1.08	-0.22	0.687	2.03	0.408	0.663	0.582	2.45	1.99	1.95	0.559	0.919 (inactive)	0.955	0.516	0.746	2.2	0.636	1.28	1.02	1.15
CCCCCC1=C2CNC(CC(C)C)(C(=O)OC)C=C2C(C)C1=O (stereo not given)	1.2	-0.897	-0.869	1.64	1.22	-0.0165	1.16	0.154	0.932	0.195	0.624	-0.378 (inactive)	0.376	0.0453	0.495	1.9	0.602	1.18	-0.861	0.232
COc1ccc(C(=O)Nc2cccc(CN3C(=O)[C@@]4(O[C@@H](CC(=O)N5CCC[C@H]5CO)[C@H]([Si](C)(C)c5ccc(OC)cc5)[C@H]4C)c4ccccc43)c2)cc1	0.843	-3.13	0.801	1.26	0.78	-0.0643	-0.142	-0.138	1.72	2.08	0.343	-0.0697 (inactive)	0.0305	-0.11	0.531	1.75	-0.19	1.34	0.862	1.17
COc1ccc(C(=O)Nc2cccc(CN3C(=O)[C@]4(O[C@H](CC(=O)N5Cc6ccccc6C[C@H]5CO)[C@@H]([Si](C)(C)c5ccc(OC)cc5)[C@@H]4C)c4ccccc43)c2)cc1	1.23	-3.44	1.05	0.219	-0.763	0.0194	0.0639	0.0811	0.711	1.12	-0.513	-0.222 (inactive)	0.0243	-0.154	0.288	0.458	0.557	1.29	1.38	0.858
NC(=O)N1C(=O)C2C(C1=O)C1C=C(CCCO)C2C(C2CC2)N1Cc1sc2ccccc2c1Cl (stereo not given)	0.173	-1.63	0.138	1.42	0.459	-0.0685	0.138	0.654	1.19	1.67	0.758	0.121 (inactive)	-0.0362	-0.15	0.616	1.19	0.979	1.15	-0.0285	1.11
CC(C)=CCCC(C)=CC(O)C1C=CC2C(=O)NC(=O)C2N1Nc1ccc(Cl)cc1Cl (stereo not given)	1.36	-0.922	0.41	1.69	0.254	-0.0327	0.14	1.5	1.17	0.451	0.909	-0.0883 (inactive)	0.0952	-0.0464	0.596	1.49	1.36	0.623	0.307	0.623
CC(C)(C)N1CC=CC23O[C@@H]4/C=C\CCCOC(=O)C4[C@H]2C(=O)N(CCCO)[C@@H]3C1=O (stereo not given in full)	-0.751	0.0578	0.178	-0.71	-0.275	-0.172	-0.0192	0.185	-1.37	-1.62	0.706	-0.191 (inactive)	0.134	-0.0846	0.866	0.644	0.818	-0.446	-1.44	-1.02
CCOC(=O)C[C@H]1[C@H](OC(=O)Cc2ccc3c(c2)OCO3)[C@@H](NC(=O)Cc2ccc(OC)cc2)c2cc(OCCCO)ccc2N1C(=O)Cc1ccc(OC)cc1	0.221	-1.05	-0.261	0.824	0.0314	-0.147	-0.14	0.118	0.664	-0.105	0.635	0.472 (inactive)	-0.143	-0.172	0.263	0.428	0.0995	0.323	-0.0366	-0.117
